“And” between values parts separate entries of the source, which are not always exact repeats. Identical values can stand only once. Results filed as inconclusive are left out. More than one record can exist for a structure, and the calls need not agree. The source made the active and inactive calls. Unless noted, calls come from the whole dose curve; as a rule, active = well fitted curve in the direction sought with a large enough effect; inconclusive = small, poorly fitted or top-dose-only effect, or another doubt; inactive = no such curve, though single readings can be large; an effect the other way counts as inactive or inconclusive.
Tests used:
[1] = Cell Viability - LYMP2-024 (AID 988); note: nearly all actives have a fitted effect of over 60% in size; note: potency is the fitted concentration of half-maximal effect
Outline: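 ATP-based luminescence (CellTiter-Glo, 30 min RT) after 24 h compound exposure at 37 C of 2500 lymphoblastoid cells/well; decrease in ATP taken as cytotoxicity. qHTS concentration-response fitted to standard Hill equation for AC50.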

[2] = Cell Viability - LYMP2-026 (AID 989); note: nearly all actives have a fitted effect of over 50% in size; note: potency is the fitted concentration of half-maximal effect
Outline: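 qHTS cytotoxicity: 2500 cells/well, 5 hr 37 C, compound 24 hr 37 C, CellTiter-Glo 30 min RT, luminescence. Tetraoctylammonium bromide positive control. AC50 via standard Hill fit.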

[3] = Cell Viability - LYMP1-002 - Assay at 24 hr (AID 993); note: potency is the fitted concentration of half-maximal effect
Outline: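 CellTiter-Glo luminescence (intracellular ATP) after 24 h compound exposure, 37 C, in LYMP1-002 human lymphoblastoid cells; decreased ATP taken as cytotoxicity. AC50 from standard Hill fit of concentration-response curves.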

[4] = Cell Viability - LYMP1-002 - Assay at 40 hr (AID 994); note: nearly all actives have a fitted effect of over 60% in size; note: potency is the fitted concentration of half-maximal effect
Outline: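 qHTS cytotoxicity; 2500 cells/well, 5 hr 37 C settle, compound 40 hr 37 C. CellTiter-Glo, 30 min RT, luminescence (ATP). Concentration-response, Hill fit → AC50. Pos. ctrl tetraoctylammonium bromide.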

[5] = target: Alpha-galactosidase A (Homo sapiens) (UniProt P06280); assay: Counterscreen for Glucocerebrosidase Inhibitors: qHTS Assay for Human alpha-Galactosidase at pH 4.5 (AID 992)
Outline: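 Fluorogenic 1536-well qHTS at pH 4.5 (citrate, Tween-20): 2 nM enzyme, 80 uM 4-MU-alpha-galactoside, 20 min room temperature, NaOH/glycine stop. Titration 0.7 nM to 77 uM, data normalized to no-enzyme and full-activity controls, Hill-fitted AC50.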

[6] = target: alpha-glucosidase (Oryza sativa, rice) (UniProt Q653V4); assay: Counterscreen for Glucocerebrosidase Inhibitors: qHTS Assay for Rice alpha-Glucosidase at pH 5.0 (AID 997)
Outline: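 Endpoint fluorogenic assay at pH 5.0: compounds (0.7 nM to 77 uM) titrated against 4 nM rice enzyme and 400 uM 4-MU-alpha-glucoside for 20 min at room temperature; NaOH/glycine stop, read ex 365/em 440 nm, Hill-fitted AC50.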

[7] = target: Alpha-galactosidase (Coffea arabica) (UniProt Q42656); assay: Counterscreen for Glucocerebrosidase Inhibitors: qHTS Assay for Coffee Bean alpha-Galactosidase at pH 5.9 (AID 998)
Outline: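 Enzyme 2 nM + cpd (0.7 nM–77 uM titration) + 4-MU-alpha-Gal 80 uM, pH 5.9 citrate/Tween-20, RT 20 min, NaOH/glycine stop pH 10, fluor 365/440. Normalized to no-enzyme and full-activity controls; Hill-fit AC50.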

[8] = target: DNA repair nuclease/redox regulator APEX1 (Homo sapiens) (UniProt P27695); assay: qHTS Validation Assay for Inhibitors of the Human Apurinic/apyrimidinic Endonuclease 1 (APE1) (AID 1705;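 note: TAMRA fluorescence gain over two minutes as APE1 cuts a quenched THF abasic duplex; series mostly up to about 57 µM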)
Outline: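 Endonuclease activity of human APE1 is followed as dequenching when the enzyme incises a tetrahydrofuran abasic site in a short duplex labelled 5'-TAMRA/3'-BHQ-2 (50 nM final), after 15 min enzyme–compound preincubation at room temperature.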

[9] = Counterscreen for APE1 Inhibitors: Fluorescent Dye Displacement Validation Assay (AID 1707)
Outline: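 Counterscreen flags promiscuous DNA binders: compounds displacing ThO from duplex DNA (abasic THF site, 50 nM) reduce 540 nm emission (480 nm excitation). ThO 250 nM final; Tris-HCl pH 7.5 with NaCl, MgCl2 and Tween-20.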

[10] = qHTS for differential inhibitors of proliferation of Plasmodium falciparum line 7G8 (AID 1815);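 note: parasite growth measured after three days of incubation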; note: potency is the fitted concentration of half-maximal effect
[11] = qHTS for differential inhibitors of proliferation of Plasmodium falciparum line GB4 (AID 1816); conditions: Potency: Plasmodium falciparum GB4 proliferation inhibition;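 note: parasite growth measured after 72 h incubation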; note: potency is the fitted concentration of half-maximal effect
[12] = qHTS for differential inhibitors of proliferation of Plasmodium falciparum line 3D7 (AID 1876); note: potency is the fitted concentration of half-maximal effect
[13] = qHTS for differential inhibitors of proliferation of Plasmodium falciparum line D10 (AID 1877);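 note: parasites grown with compound for 72 h before DNA staining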; note: potency is the fitted concentration of half-maximal effect
[14] = qHTS for differential inhibitors of proliferation of Plasmodium falciparum line Dd2 (AID 1882); conditions: Potency: Plasmodium falciparum Dd2 proliferation inhibition; note: nearly all actives have a fitted effect of over 65% in size; note: potency is the fitted concentration of half-maximal effect
Outline: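 RBC culture, 0.3% parasitemia / 2.5% Hct final; cpd added by pin tool in DMSO; 72 h, 37 C, 5% CO2; lysis buffer + SYBR Green I, o/n RT dark; FI 485/535; norm. to artemisinin 0.29 uM and DMSO.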

[15] = qHTS for differential inhibitors of proliferation of Plasmodium falciparum line W2 (AID 1883); conditions: Potency: Plasmodium falciparum W2 proliferation inhibition;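 note: parasites grown with compound for 72 h before lysis and staining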; note: potency is the fitted concentration of half-maximal effect
[16] = qHTS for differential inhibitors of proliferation of Plasmodium falciparum line HB3 (AID 1886); conditions: Potency: Plasmodium falciparum HB3 proliferation inhibition;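 note: parasites grown with compound for 72 h before SYBR Green readout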; note: potency is the fitted concentration of half-maximal effect
[17] = target: Endonuclease 4 (Escherichia coli (strain K12)) (UniProt P0A6C1); assay: Counterscreen for APE1 Inhibitors: qHTS Validation Assay for Inhibitors of Endonuclease IV (AID 1708)
Outline: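 Read-out: fluorescence rise (ex 525/em 598 nm) from incision of a TAMRA/BHQ-2 double-stranded THF abasic-site substrate (50 nM), measured kinetically; third-minus-first read difference gave reaction progress. Enzyme 2 nM.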

[18] = qHTS Assay for Modulators of Human Peripheral Myelin Protein 22 (PMP22) Expression/Activity (AID 1967; active = well fitted curve in the direction sought with a large enough effect in the signal ratio; the % refers to the signal ratio)
Outline: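 Quantitative HTS in a mouse Schwann cell line expressing dual click beetle luciferases: Pmp22 promoter (green) and control EF-alpha promoter (red). After 24h treatment, corrected green/red signal ratio gave %Activity relative to untreated cells.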

Measured: Potency

Chain of Alpha-galactosidase A (Homo sapiens) (P06280 whole entry, looked up): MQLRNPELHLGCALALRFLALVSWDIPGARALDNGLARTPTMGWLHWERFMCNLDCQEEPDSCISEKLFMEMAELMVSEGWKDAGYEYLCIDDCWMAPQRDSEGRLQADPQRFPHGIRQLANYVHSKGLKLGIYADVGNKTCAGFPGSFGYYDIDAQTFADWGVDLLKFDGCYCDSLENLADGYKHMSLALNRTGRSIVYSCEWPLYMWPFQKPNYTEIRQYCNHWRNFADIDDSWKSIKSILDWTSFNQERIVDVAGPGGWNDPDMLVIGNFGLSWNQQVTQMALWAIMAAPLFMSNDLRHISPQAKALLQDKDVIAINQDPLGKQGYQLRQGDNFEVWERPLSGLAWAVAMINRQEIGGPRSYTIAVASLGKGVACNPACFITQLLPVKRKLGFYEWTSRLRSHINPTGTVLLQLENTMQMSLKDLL
Chain of Alpha-galactosidase (Coffea arabica) (Q42656 whole entry, looked up): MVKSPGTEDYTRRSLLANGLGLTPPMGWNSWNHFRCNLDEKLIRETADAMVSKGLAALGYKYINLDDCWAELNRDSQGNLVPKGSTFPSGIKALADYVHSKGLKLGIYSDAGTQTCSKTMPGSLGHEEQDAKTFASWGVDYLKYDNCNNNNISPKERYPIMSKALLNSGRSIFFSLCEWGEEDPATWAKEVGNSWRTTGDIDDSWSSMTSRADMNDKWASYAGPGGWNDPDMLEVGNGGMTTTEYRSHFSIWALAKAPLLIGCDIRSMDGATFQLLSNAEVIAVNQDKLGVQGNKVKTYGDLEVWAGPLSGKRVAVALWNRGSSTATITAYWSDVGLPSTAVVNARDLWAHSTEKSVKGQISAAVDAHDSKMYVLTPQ
Chain of DNA repair nuclease/redox regulator APEX1 (Homo sapiens) (P27695 whole entry, looked up): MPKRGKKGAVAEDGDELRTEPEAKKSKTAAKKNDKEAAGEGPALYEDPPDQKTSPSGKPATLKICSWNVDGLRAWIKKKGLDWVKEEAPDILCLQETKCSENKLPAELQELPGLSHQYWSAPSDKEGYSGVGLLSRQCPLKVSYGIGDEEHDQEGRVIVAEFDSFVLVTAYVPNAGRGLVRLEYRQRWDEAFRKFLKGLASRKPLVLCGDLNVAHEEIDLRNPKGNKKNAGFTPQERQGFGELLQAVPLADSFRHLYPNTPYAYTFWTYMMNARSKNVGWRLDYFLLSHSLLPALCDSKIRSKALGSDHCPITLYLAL

C[C@H]1CCC[C@H](O)CCCCCc2cc(O)cc(O)c2C(=O)O1
inactive: [1] | [2] | [3] | [4]

COC1=CC(=O)O[C@@H](/C=C/c2ccccc2)C1
inactive: [1] | [2] | [3] | [4]

CCCN1CCc2cc(O)cc3c2[C@H]1Cc1ccc(O)c(O)c1-3
inactive: [5] | [6] | [7]

[O]=[Cd]
inactive: [1] | [2] | [3] | [4]

CC(C)CCON=O
inactive: [1] | [2] | [3] | [4]

CC(C)(C)c1cc(O)ccc1O
inactive: [2] | [3] | [4]
active: [1] 31.6 µM

O=C1C2CC=CCC2C(=O)N1SC(Cl)(Cl)Cl (configuration not stated)
active: [1] 1.58 µM and 3.16 µM | [2] 3.98 µM and 6.31 µM | [3] 7.94 µM | [4] 15.8 µM

ClC=C(Cl)Cl
inactive: [1] | [2] | [3] | [4]

N#CCCN
inactive: [5] | [6] | [7]

ClC(Cl)(Cl)Cl
inactive: [1] | [2] | [3] | [4]

Oc1cc(Cl)c(Cl)cc1Cl
inactive: [2] | [3] | [4]

C=CCN=C=S
inactive: [1] | [2] | [3] | [4]

CCn1cnc2c(Nc3cccc(Cl)c3)nc(N[C@@H]3CCCC[C@@H]3N)nc21
active: [10] 3.16 µM | [11] 3.98 µM | [12] 2.82 µM | [13] 7.94 µM | [14] 11.2 µM | [15] 2.82 µM | [16] 8.91 µM
inactive: [9] | [17]

CN1CCc2cc(O)cc3c2[C@H]1Cc1ccc(O)c(O)c1-3
inactive: [5] | [6] | [7]

C[N+]1(C)[C@@H]2CC[C@H]1CC(OC(=O)c1c[nH]c3ccccc13)C2 (some centres not stated)
inactive: [5] | [6] | [7]

C[C@H]1CC[C@@H]2[C@@H](C)[C@H]3[C@H](C[C@H]4[C@@H]5CC=C6CC(O[C@@H]7O[C@H](CO)[C@H](O)[C@H](O[C@@H]8O[C@H](CO)[C@@H](O)[C@H](O)[C@H]8O)[C@H]7O[C@H]7O[C@@H](C)[C@H](O)[C@@H](O)[C@H]7O)CC[C@]6(C)[C@H]5CC[C@]34C)N2C1 (some centres not stated)
active: [3] 25.1 µM | [4] 39.8 µM
inactive: [2]

ClCC1CO1 (configuration not stated)
inactive: [2] | [3] | [4]

[O]=[Cr](=[O])([OH])[O][Cr](=[O])(=[O])[OH]
inactive: [3]
inactive and 39.8 µM (active): [4]
active: [1] 12.6 µM and 15.8 µM and 10 µM | [2] 15.8 µM and 20 µM and 12.6 µM

c1ccc2c(c1)[I+]c1ccccc1-2
inactive: [5] | [6] | [7]
active: [10] 0.1 µM | [11] 0.0708 µM | [12] 0.0708 µM | [13] 0.141 µM | [14] 1 µM | [15] 0.1 µM | [16] 0.0562 µM

CCCCCCCCCCCCCC(=O)O[C@@H]1[C@@H](C)[C@@]2(O)[C@@H](C=C(CO)C[C@@]3(O)C(=O)C(C)=C[C@@H]23)C2C(C)(C)[C@@]21OC(C)=O (some centres not stated)
active: [10] 5.62 µM | [11] 11.2 µM | [12] 10 µM | [13] 11.2 µM | [15] 7.08 µM | [16] 12.6 µM

CC(C)Nc1ccc(Nc2ccccc2)cc1
active: [1] 12.6 µM | [2] 39.8 µM | [3] 31.6 µM | [4] 50.1 µM

C[N+]1(C)C2CCC1CC(OC(=O)c1c[nH]c3ccccc13)C2 (configuration not stated)
inactive: [9] | [17]
active: [10] 11.2 µM | [11] 12.6 µM | [12] 14.1 µM | [13] 12.6 µM | [14] 12.6 µM | [15] 7.94 µM | [16] 14.1 µM

O=[N+]([O-])c1ccccc1
inactive: [1] | [2] | [3] | [4]

S=C=S
inactive: [1] | [2] | [3] | [4]

O=[N+]([O-])c1ccc(F)c([N+](=O)[O-])c1
inactive: [2] | [3] | [4]

CCOC(=O)c1ccccc1C(=O)OCC
inactive: [1] | [2] | [3] | [4]

Clc1ccc(N2C[C@H]3CC[C@@H](C2)N3)nn1
inactive: [5] | [6] | [7]

CCCCCl
inactive: [1] | [2] | [3] | [4]

C/C(O)=C(\C#N)C(=O)Nc1cc(Br)ccc1Br
inactive: [8] | [10] | [11] | [12] | [13] | [14] | [15] | [16] | [18]

CCCCCCCCOC(=O)c1ccccc1C(=O)OCCCCCCCC
inactive: [1] | [2] | [3] | [4]

Clc1ccccc1Cl
inactive: [1] | [2] | [3] | [4]

O=Cc1ccco1
inactive: [1] | [2] | [3] | [4]

C[C@]12CCC(=O)C[C@@H]1CC[C@@H]1[C@@H]2CC[C@]2(C)[C@@H](O)CC[C@@H]12
inactive: [1] | [2] | [3] | [4]

COc1ccc2c(c1)/C(=C/c1cnc[nH]1)C(=O)N2
active: [10] 7.08 µM | [11] 8.91 µM | [12] 12.6 µM | [13] 14.1 µM | [14] 12.6 µM | [15] 7.08 µM | [16] 12.6 µM
inactive: [5] | [6] | [7] | [8]

[Cl-].[Cl-].[Hg+2]
active: [1] 0.398 µM | [2] 20 µM | [3] 1.26 µM | [4] 3.16 µM

O=CC=O
inactive: [1] | [2] | [3] | [4]

C[C@@H]1[C@@H]2Cc3ccc(O)cc3[C@@]1(C)CCN2CC1CC1
inactive: [5] | [6] | [7]
